This is a sample that favours compounds with a hit; in the whole collection about 19% have one here.
HT1080 IDH1KD tx – HT-1080 IDH1 knockdown cell toxicity (counter line); hit rate 2% among 360,000; AID 686971; HT-1080 IDH1 knockdown viability, ATP luminescence, 48 h; Potency, µM (highest dose often 46.1 µM), for inactives: at the top dose activity, negative = toxicity, hits mostly cytotoxic;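 further: potency means the concentration at half of the fitted maximal effect; 0% = DMSO wells and -100% = cell-free medium wells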
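IDH1KD HT-1080 cells, 750/well, RPMI + 5% FBS; compound pinned after 2 h settling; 48 h, 37 °C; CellTiter-Glo luminescence; % activity normalised to DMSO and no-cell wells; curves fitted, classed by r2 and efficacy.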
TDP1 cell noCPT – qHTS for Inhibitors of human tyrosyl-DNA phosphodiesterase 1 (TDP1): qHTS in cells in absence of CPT. DT40 Tdp1-/- hTDP1 cells, no CPT, ATP luminescence, 48 h. Potency, µM (doses to about 46.2 µM), inactives show at the top dose activity change, negative = growth inhibition, usual class: inhibitors. hit rate 15% among 420,000. AID 686978, 2013; further: potency means the concentration at half of the fitted maximal effect; nearly all actives have a fitted effect of over 55% in size
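Growth of hTDP1-complemented DT40 Tdp1-knockout cells is measured by ATP luminescence after at least 48 hr compound exposure at 37 °C, with DMSO substituting for the 20 nM CPT used in the parallel screen.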
IL-1B inflam inh – blocks inflammasome-driven IL-1 beta release | THP-1 LPS/ATP IL-1B secretion, AlphaLISA, 16 h; hits give low values | activity change, % at 57.5 µM | hit rate 4.7% among 360,000 | AID 743279; in the data active means activity change below about -50%; inconclusive means mostly about -30% to -49%
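Secreted IL-1B measured by AlphaLISA bead assay after 16 h compound exposure of THP-1 cells; compounds (final up to 57.5 uM) added 1 h before LPS (250 ng/mL) and ATP (1.25 mM) stimulation; lower signal means less secretion.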
ELG1 repair inh – inhibitors of ELG1-dependent DNA repair in HEK293T cells; Potency, µM (titrated, usually from 46.1 µM), without a hit: at the highest dose activity change, negative = inhibition, most hits filed as inhibitors; AID 504467; hit rate 2.3% among 330,000; HEK293T ELG1-luciferase reporter, luminescence, 16 h; DNA damage induced by 5-fluorouridine; further: potency means the concentration at half of the fitted maximal effect; nearly all actives have a fitted effect of over 55% in size
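HEK293T cells expressing luciferase-tagged ELG1 (2,000/well) received 5-Fluorouridine plus compound or DMSO for 16 hr at 37 °C. Luciferase was read by ONE-Glo luminescence after 30 min at room temperature.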
TDP1 cell CPT – growth inhibition of DT40 Tdp1-/-;hTDP1 cells with camptothecin (screen for TDP1 inhibitors). chicken DT40 Tdp1-/-;hTDP1 cells + 20 nM CPT, ATP luminescence, 48 h. hit rate 12% among 420,000. Potency, µM (highest dose often 46.2 µM), for inactives: at the highest dose activity change, negative = growth inhibition, actives largely listed as inhibitors. AID 686979; further: potency means the concentration at half of the fitted maximal effect; nearly all actives have a fitted effect of over 55% in size
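Cell growth measured by CellTiter-Glo luminescence after a minimum 48 h, 37 C compound exposure with 20 nM CPT in Tdp1-knockout DT40 cells stably expressing hTDP1, seeded 400/well; qHTS titration format.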
HT1080-NT tox – kills 2HG-producing HT-1080-NT fibrosarcoma cells; HT-1080-NT fibrosarcoma viability, CellTiter-Glo ATP luminescence, 48 h; Potency, µM (doses to about 46.1 µM), for the others: at the top dose activity, negative = less viability, actives largely listed as cytotoxic; hit rate 1.6% among 360,000; AID 686970;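 further: NT is the 2HG producing partner of a matched IDH1 knockdown line; potency means the concentration at half of the fitted maximal effect; 0% = DMSO-treated cells and -100% = media-only wells without cells; nearly all actives have a fitted effect of over 55% in size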
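Luminescent CellTiter-Glo readout after 48 hours of compound exposure at 37 degrees C defined viability of HT-1080-NT cells. Activity was normalized to DMSO wells and cell-free media wells; concentration-response curves were fitted and assigned curve classes.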
Starred values were filed as active, the others as inactive; u = inconclusive; x = no result shown; ! = a repeat was not active. Unless noted, the call rests on the fitted dose curve; in most records, active means well fitted curve in the direction sought with a large enough effect; inconclusive means small, poorly fitted or top-dose-only effect, or another doubt; inactive means no such curve, though single readings can be large; an effect the other way counts as inactive or inconclusive. Unless noted, on the % scale 0 is the no-effect control and ±100 the full control effect.

SMILES	HT1080 IDH1KD tx	TDP1 cell noCPT	IL-1B inflam inh	ELG1 repair inh	TDP1 cell CPT	HT1080-NT tox
S=C(NCc1ccccc1)NCC1COc2ccccc2O1 (centres undefined)	u	-1%	50	-1%	-12%	u
c1cnc(OCCN2CC2)cn1	-6%	13µM*	-2	x	8.2µM*	-3%
CC(Cc1ccccc1)NC(=O)C(c1ccc(N)cc1)c1ccc(N)cc1 (centres undefined)	3%	u	0	-1%	12µM*	23%
CN1CCCC1c1cccnc1 (centres undefined)	6%	-1%	2	x	1%	8%
Cc1cc(Br)cn2c(CC(=O)N3CCCCC3)c(-c3ccc(F)cc3)nc12	4%	16µM*	29	x	u	3%
O=C(N/N=C/c1cc(Br)c(Br)s1)c1ccncc1	-25%	9.2µM*	60	u	13µM*	-12%
COP(=S)(OC)Oc1cc(Cl)c(Cl)cc1Cl	x	-3%	x	x	-5%	x
CN1C(=O)CN=C(c2ccccc2Cl)c2cc(Br)ccc21	-17%	-15%	7	u	-28%	0%
COc1ccc(/C=C/C(=O)c2ccccc2)cc1COc1ccc(F)cc1	u	21µM*	-52*	-22%	u	u
C/C=C1/C[N@@+]2(C)CC[C@]34C(=C(C=O)[C@H]1C[C@H]32)Nc1ccccc14	x	-2%	x	x	9%	x
CCOC(=O)c1ccc(-[n+]2c(-c3ccccc3)cc(-c3ccccc3)cc2-c2ccccc2)cc1	23µM*	0.73µM*	-99*	u	1µM*	18µM*
O=P(NC1CCCCC1)(Oc1ccccc1)Oc1ccccc1	-5%	u	-18	x	-12%	-23%
c1ccc(C(O[C@H]2CCCN(CCc3ccc4c(c3)OCO4)C2)c2ccccc2)cc1	x	24µM*	x	x	u	x
Cc1cccc(OC(C)C(=O)NCC2(N(C)C)CCCCC2)c1C (centres undefined)	x	-26%	x	x	-24%	x
COc1cccc(C(C)(O)c2nc(-c3cccc(F)c3)cs2)c1 (centres undefined)	-23%	u	-15	x	u	u
Cc1cc(C)n2c(Nc3ccc4c(c3)OCCO4)c(-c3cc4ccccc4o3)nc2n1	-9%	21µM*	19	x	u	-8%
CC/C(=N\Nc1cccc2ccccc12)c1c(O)[nH]c(=O)[nH]c1=O	-16%	5.8µM*	-11	u	5.2µM*	-21%
Cc1cccc(CNCCc2c[nH]c3ccccc23)c1	u	13µM*	-75*	9%	16µM*	15µM*
COC(=O)C1=C(c2ccc(F)cc2F)C[C@@H]2CC[C@H]1N2C(=O)NCc1ccc(F)cc1	0%	u	-6	9%	u	-1%
CN1C(=O)CN=C(c2ccc[nH]2)c2cc(Cl)ccc21 (tested in a mixture with another compound)	-16%	1.3µM*	-1	x	1.6µM*	-14%
CCn1cc2nc(SCc3cc(C)ccc3C)n(Cc3ccc(OC)cc3)c(=O)c2n1	x	7.3µM*	x	x	10µM*	x

Compound activity (PubChem BioAssay)
